From PubChem BioAssay
This is a sample that favours compounds with a hit; in the whole collection about 11% have one here.
Gal4-VP16 FLuc: VP16 counterscreen qHTS for inhibitors of ROR gamma transcriptional activity. Drosophila S2 Gal4-VP16 UAS-luciferase, luminescence, 20 h. Potency, µM (highest dose often 53.6 µM), for inactives: at the highest dose activity, negative = inhibition, most hits filed as inhibitors. 3.5% of 310,000 active;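 further: Gal4-VP16 expression switched on by copper sulfate through the metallothionein promoter; potency means the concentration at half of the fitted maximal effect; on the % scale 0 is the no-effect control and ±100 the full control effect; nearly all actives have a fitted effect of over 50% in size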
IL-1B inflam inh: qHTS for Inhibitors of Inflammasome Signaling: IL-1-beta AlphaLISA Primary Screen; 4.7% of 360,000 active; activity change, % at 57.5 µM; THP-1 LPS/ATP IL-1B secretion, AlphaLISA, 16 h; stronger effect = lower value; in the data active means activity change below about -50%; inconclusive means mostly about -30% to -49%; further: on the % scale 0 is the no-effect control and ±100 the full control effect
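Secreted IL-1B measured by AlphaLISA bead assay after 16 h compound exposure of THP-1 cells; compounds (final up to 57.5 uM) added 1 h before LPS (250 ng/mL) and ATP (1.25 mM) stimulation; lower signal means less secretion.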
RORg inh: qHTS for inhibitors of ROR gamma transcriptional activity; 5.4% of 310,000 active; Nuclear receptor ROR-gamma (Mus musculus), P51450; Drosophila S2 Gal4-RORgamma UAS-luciferase reporter, 20 h; AID 2551, 2010; Potency, µM (top dose mostly 53.6 µM), without a hit: at the highest dose activity change, negative = inhibition, most hits filed as inhibitors; further: potency means the concentration at half of the fitted maximal effect; on the % scale 0 is the no-effect control and ±100 the full control effect; nearly all actives have a fitted effect of over 60% in size
Target sequence (P51450 whole entry, looked up, the tested form may be a part): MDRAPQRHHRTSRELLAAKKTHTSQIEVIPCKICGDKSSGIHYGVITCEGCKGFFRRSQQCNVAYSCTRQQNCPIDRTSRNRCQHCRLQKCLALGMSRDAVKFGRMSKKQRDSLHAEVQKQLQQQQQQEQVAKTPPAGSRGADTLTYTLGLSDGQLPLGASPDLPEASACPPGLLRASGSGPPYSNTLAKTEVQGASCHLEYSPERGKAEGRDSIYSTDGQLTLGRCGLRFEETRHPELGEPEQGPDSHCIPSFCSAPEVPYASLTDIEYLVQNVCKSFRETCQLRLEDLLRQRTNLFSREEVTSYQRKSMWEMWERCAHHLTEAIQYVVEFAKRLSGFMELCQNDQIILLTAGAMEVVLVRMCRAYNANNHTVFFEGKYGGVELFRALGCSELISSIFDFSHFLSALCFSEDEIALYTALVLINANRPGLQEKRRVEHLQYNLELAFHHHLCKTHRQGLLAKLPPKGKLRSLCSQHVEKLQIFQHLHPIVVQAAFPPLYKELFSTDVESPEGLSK
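Luminescence from a UAS-regulated Photinus luciferase reporter in stably transfected Drosophila Schneider cells is measured; decreased signal marks ROR gamma inhibition. Fusion expression is induced by 700 uM copper sulfate for 20 hr.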
SW480 rerep: A quantitative high throughput screen for small molecules that induce DNA re-replication in SW480 colon adenocarcinoma cells; 1.8% of 340,000 active; AID 624297, 2012; Potency, µM (series often up to 46.1 µM), for inactives: at the top dose re-replication activation, usual class: activators; SW480 DNA re-replication, Hoechst DNA content imaging, 48 h; further: potency means the concentration at half of the fitted maximal effect; % of control where 0% means no effect; nearly all actives have a fitted effect of over 55% in size
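Compounds, transferred as 23 nL by pin tool, were incubated with cells for 48 hr; DNA content per nucleus was then quantified by Hoechst staining and fluorescence plate imaging.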
MCF10A rereplic: A quantitative high throughput screen for small molecules that induce DNA re-replication in MCF 10a normal breast cells; MCF 10A DNA re-replication, Hoechst nuclear intensity, 48 h; Potency, µM (series often up to 46.1 µM), inactives show at the highest dose activity, positive = re-replication, usual class: activators; 2.9% of 350,000 active; further: potency means the concentration at half of the fitted maximal effect; % of control where 0% means no effect; nearly all actives have a fitted effect of over 50% in size
* marks the source's active call; other numbers are inactive results; ? = inconclusive; . = not tested or not shown; ! = a repeat was not active; [ ] = dose if it differs, or a comment. Unless noted, the call rests on the fitted dose curve; in most records, active means well fitted curve in the direction sought with a large enough effect; inconclusive means small, poorly fitted or top-dose-only effect, or another doubt; inactive means no such curve, though single readings can be large; an effect the other way counts as inactive or inconclusive.

SMILES	Gal4-VP16 FLuc	IL-1B inflam inh	RORg inh	SW480 rerep	MCF10A rereplic
O=C(c1cc(Cl)ccc1F)N1CCCC(Nc2ccc3c(c2)OCCO3)C1 (stereo not given)	-5%	-12	5%	-2%	11%
CC(=O)c1c(N2CCN(Cc3ccccc3)CC2)nc(=S)n(Cc2ccccc2)c1C	?	6	-10%	?	15%
CCOc1cc(NC(=O)c2cccs2)c(OCC)cc1NC(=O)c1ccccn1	-1%	0	-9%	?	8.2µM*
COc1ccc(-c2cc(C(=O)Nc3ccc(S(N)(=O)=O)cc3)c3ccccc3n2)cc1OC	-1%	13	-3%	5.8µM*	8.2µM*
CC(C)(C)N1C(=O)[C@H]2[C@H]3[C@H](O)[C@H](O)C/C(=N/OCc4ccccc4)[C@@H]3CC[C@@H]2C1=O	-2%[10 µM]	.	6%[10 µM]	.	.
CCCC(=O)NC(=S)Nc1ccc(Cl)cn1	6.3µM*	-10	3.5µM*	0%	1%
COc1ccc(-c2nn(-c3ccccc3)cc2/C=N/Nc2ccc(S(N)(=O)=O)cc2[N+](=O)[O-])cc1OC	?	16	?	3%	?
Cc1ccccc1OCC(O)Cn1c(=N)n(CCN2CCOCC2)c2ccccc21 (stereo not given)	-12%	-54*!	-24%	-1%	-8%
CC1CC(C)(C)NC(=S)N1CC(=O)NCc1ccc(Cl)cc1 (stereo not given)	?	6	11µM*	8%	-2%
CCCNC(=O)C[C@@H]1CC[C@H]2NC[C@H](O)COC[C@@H]2O1	.	27	.	.	.
CC(=O)c1cccc(NC(=O)CN(C)S(=O)(=O)c2ccc3c(c2)CC(C)N3C(C)=O)c1 (stereo not given)	?	8	41%	9%	7%
CCCC(=O)Nc1ccc(C(N)=O)cc1	-7%	10	-14%	-95%	0%
Cc1cnc(N=Nc2ccccc2)[nH]1	.	-27	.	?	?
O=C1C=CC(=NN=C(c2ccccc2)c2ccccc2)C=C1	.	-7	.	.	.
CCOc1cccc(CN2CCCC(N3CCN(c4cccc(Cl)c4)CC3)C2)c1O (stereo not given)	-16%	-72*	4%	-3%	?
COc1ccc(-c2ccc3c(c2)S(=O)(=O)c2cccc(C(=O)NCc4cccc(OC(F)(F)F)c4)c2C3=O)cc1OC	.	-1	.	10%	1.8µM*
COc1cc(/C=N/Nc2ccccn2)ccc1O	?	0	?	-5%	0%
N#C/C(=C\c1ccccc1)C(=O)N(c1ccccn1)C1CCCCC1	?	-98*	2.8µM*	-7%	?
O=C(N/N=C\c1ccc(-c2ccccc2[N+](=O)[O-])o1)C1COc2cc3ccccc3cc2O1 (stereo not given)	-15%	7	?	-1%	8%
Clc1ccccc1Nc1c2c(nc3ncnn13)CCC2	?	26	10µM*	-8%	5%
CCCCn1c(-c2cccnc2)n[nH]c1=S	-28%	23	?	3%	-1%
COc1ccc(OCC(=O)N2CCN(c3nnc(-c4ccc(C)cc4)c4ccccc34)CC2)cc1	?	-84*	17%	-6%	14%
Cn1nnc(NC(=S)NC(=O)c2cccs2)n1	13µM*	10	8.9µM*	?	0%
O=C(Nc1ccc2c(c1)OCCO2)c1cccc(Br)c1	-4%	-54*	8%	-1%	1%
